# In the supplement of paper PMC3898565:
# “And” between values parts separate entries of the source, which are not always exact repeats. Identical values can stand only once. ± gives the uncertainty stated by the source.
# Test system: U87
# Experiment: cell viability relative to vehicle control; higher = less growth inhibition (less active)
# Details: 10 µM; 72 h
# 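Also: viable cell number estimated from Alamar Blue fluorescence read at 560/90, part of a single-dose primary screen of an FDA-approved drug library.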
row,Structure (SMILES),cell viability
1,Clc1cccc(Cl)c1NC1=NCCN1,108 ± 2.8%
2,Cc1ncc([N+](=O)[O-])n1CC(O)CCl (centres undefined),91.08 ± 0.44%
3,COc1cc(-c2ccc(=O)[nH]n2)ccc1OC(F)F,111 ± 3.7%
4,Nc1ncnc2c1ncn2[C@@H]1O[C@H](CO)C[C@@H]1O [3'-deoxydenosine],100.2 ± 0.64%
5,O=C(O)CCNC(=O)c1ccc(/N=N/c2ccc(O)c(C(=O)O)c2)cc1,99.6 ± 1.4%
6,O=c1c(O[C@@H]2O[C@H](CO)[C@@H](O)[C@H](O)[C@H]2O)c(-c2ccc(O)c(O)c2)oc2cc(O)cc(O)c12 [Isoquercitrin],104 ± 1.7%
7,Cc1c(O)cccc1C(=O)N[C@@H](CSc1ccccc1)[C@H](O)CN1C[C@H]2CCCC[C@H]2C[C@H]1C(=O)NC(C)(C)C,102.1 ± 1%
8,c1cnc(N2CCN(Cc3ccc4c(c3)OCO4)CC2)nc1 [Piribedil],108.4 ± 0.77%
9,CCCc1c(OCCCCc2nnn[nH]2)ccc(C(C)=O)c1O,104 ± 1.5%
10,CCc1oc2ccccc2c1C(=O)c1cc(Br)c(O)c(Br)c1,107.7 ± 0.81%
11,COc1ccc2[nH]c([S+]([O-])Cc3ncc(C)c(OC)c3C)nc2c1 (centres undefined),105% and 106%
12,CCCc1nc(C)c2c(=O)nc(-c3cc(S(=O)(=O)N4CCN(CC)CC4)ccc3OCC)[nH]n12,107.7 ± 0.41%
13,Nc1nc(Cl)nc2c1ncn2[C@@H]1O[C@H](CO)[C@@H](O)[C@H]1O,90.6 ± 3%
14,COc1cc(/C=C/c2ccc(O)cc2)cc(OC)c1,100.4 ± 0.43%
15,Clc1ccc(CO/N=C(\Cn2ccnc2)c2ccc(Cl)cc2Cl)c(Cl)c1,103 ± 3.9%
16,O=C1CN2Cc3c(ccc(Cl)c3Cl)N=C2N1,103 ± 2.1%
17,CC(C)c1ccc2oc3nc(N)c(C(=O)O)cc3c(=O)c2c1,107 ± 1.8%
18,Cn1c(NCCN(CCO)CCCc2ccc([N+](=O)[O-])cc2)cc(=O)n(C)c1=O,102 ± 3.1%
19,COc1cccc2c1C(=O)c1c(O)c3c(c(O)c1C2=O)C[C@@](O)(C(=O)CO)C[C@@H]3O[C@H]1C[C@H](N)[C@@H](O)[C@H](C)O1,23.3 ± 0.39%
20,Nc1ccc2cn[nH]c2c1,108 ± 2.4%

row,Structure (SMILES),cell viability
1,CN1CCc2cc(Cl)c(O)cc2[C@@H](c2ccccc2)C1,97.5 ± 6.3%
2,CN1CCN(c2c(F)cc3c(=O)c(C(=O)O)cn4c3c2SCC4)CC1,99.9 ± 1.7%
3,O=C(O)COCCN1CCN([C@H](c2ccccc2)c2ccc(Cl)cc2)CC1,101.2 ± 0.57%
4,COCc1c(C(C)C)nc(C(C)C)c(/C=C/[C@@H](O)C[C@@H](O)CC(=O)O)c1-c1ccc(F)cc1,14.2 ± 3%
5,COC(=O)C1=C(C)NC(C)=C(C(=O)OC(C)C)C1c1cccc2nonc12 (centres undefined),104.2 ± 0.44%
6,O=c1n(CCCN2CCN(c3cccc(Cl)c3)CC2)nc2ccccn12,101 ± 1.3%
7,O=C(NCCO[N+](=O)[O-])c1cccnc1 [Nicorandil],101 ± 2.2%
8,CN(C)CCOc1ccc(/C(=C(/CCCl)c2ccccc2)c2ccccc2)cc1,106 ± 1.8%
9,CC[C@]1(O)C[C@H]2CN(CCc3c([nH]c4ccccc34)[C@@](C(=O)OC)(c3cc4c(cc3OC)N(C=O)[C@H]3[C@@](O)(C(=O)OC)[C@H](OC(C)=O)[C@]5(CC)C=CCN6CC[C@]43[C@@H]65)C2)C1,25.9 ± 3.1%
10,CC[C@@H]1C(=O)OC[C@@H]1Cc1cncn1C,101 ± 0.86%
11,COc1cc2c(cc1OC)C(=O)C(CC1CCN(Cc3ccccc3)CC1)C2 (centres undefined) [Donepezil],99.1 ± 1.4%
12,COCCCC/C(=N\OCCN)c1ccc(C(F)(F)F)cc1 [Fluvoxamine],106 ± 1.5%
13,OCCN1CCN(CCCN2c3ccccc3Sc3ccc(C(F)(F)F)cc32)CC1 [Fluphenazine],104.3 ± 0.93%
14,O=C(O)Cc1ccccc1Nc1c(Cl)cccc1Cl,105.9 ± 0.17%
15,CO[C@H]1/C=C/O[C@@]2(C)Oc3c(C)c(O)c4c(O)c(c(/C=N/N5CCN(C6CCCC6)CC5)c(O)c4c3C2=O)NC(=O)/C(C)=C\C=C\[C@H](C)[C@H](O)[C@@H](C)[C@@H](O)[C@@H](C)[C@H](OC(C)=O)[C@@H]1C,93.7 ± 1.3%
16,c1ccc(-c2ccc(C(c3ccccc3)n3ccnc3)cc2)cc1 (centres undefined),101 ± 1.2%
17,COc1nc(C)nc(Cl)c1NC1=NCCN1,102 ± 1.7%
18,CN(C)CCN(Cc1ccccc1)c1ccccn1,96.4 ± 2.6%
19,O=C1CCc2ccc(OCCCCN3CCN(c4cccc(Cl)c4Cl)CC3)cc2N1,102 ± 1.1%
